PubChem BioAssay (NCI)
About 83,000 compounds went through this panel and 20% of them were active in at least one assay; those are over-represented in the sample as a whole.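 Cells were grown in 96-well plates and exposed to the test compound at a single concentration for 48 hours; results are reported as percent growth, with values below 10 considered active.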 Values without a mark were called inactive. Activity calls are given as the source filed them.

system: HCT-15 colon; experiment: NCI-60 one-dose screen, 48 h (100 = growth as untreated, 0 = no growth, -100 = all killed); conditions: 10 µM unless noted
Description: Growth inhibition of the HCT-15 human tumor cell line is measured as a screen for anti-cancer activity. Cells are grown in 96 well plates and exposed to the test compound for 48 hours. Compounds are tested at a single concentration, which is 10^-5 M for most compounds. The reported endpoint is percent growth (GI% or GIPRCNT), where numbers from 0 - 100% represent growth inhibition, and numbers from -100% - 0 represent cell death. For example, a value of 40 represents 60% growth inhibition. A value of 0 means no net growth occurred over the course of the experiment. A value of -40 indicates 40% of cells at the beginning of the experiment died by the end of the experiment. A value of -100 means all cells are dead at the end of the experiment.
NCI-60 Human Tumor Cell Lines Screen was performed using the standard one-dose NCI protocol, which is described in more detail at https://dtp.cancer.gov/discovery_development/nci-60/default.htm.
Compounds with GIPRCNT values below 10 were considered active. Activity score was based on GIPRCNT using the following formula: […]
Score is 0 for GIPRCNT values of 100 or above, 50 for GIPRCNT values of 0, and 100 for GIPRCNT values of -100.

| Compound | growth |
| --- | --- |
| Cc1cc(C)c2nc3nc(C)cc(C)c3c(N)c2c1 | 16.4% |
| CCN(CC)c1ccc(/C=N\NC(=O)/C=C/C=C/c2ccc3c(c2)OCO3)c(O)c1 | 21.3% |
| O=C(Oc1cccnc1)c1ccsc1Nc1ccnc(C(F)(F)F)c1 | 45.9% |
| O=C1/C(=C/c2ccccc2O)N=C2SCCCN12 | 97% |
| CNC(=O)c1cc(Oc2ccc(NC(=O)Nc3ccc(Cl)c(SC)c3)c(F)c2)ccn1 | 50% |
| CN(C)CCCNc1c2ccccc2nc2ccccc12 | 94.1% |
| COc1ccc(C(=O)c2sc3nc(C)cc(C)c3c2N)cc1OC | 85.4% |
| CCOC(=O)n1cc(-c2nonc2-c2cn(C)c3ncccc23)c2cc(F)ccc21 | 68.8% |
| COc1cccc(/C=C2\SC(=Nc3ccc(NC(C)=O)cc3)NC2=O)c1OC | 96.5% |
| Cc1cc(C)nc(SC2=C(Nc3ccc(C)c(Cl)c3)C(=O)N(Cc3ccccc3)C2=O)n1 | 63% [30 µM] |
| Cn1ncc2c(=O)nc3c(-c4ccccc4)n[nH]n3c21 | 104% |
| Cc1ncc(C(=O)Nc2ccc(CN3CCN(C)CC3)c(C(F)(F)F)c2)cc1C#Cc1cnc2cccnn12 | 4.12% (active) |
| N=C(N)c1ccc(-c2ccc(-c3ccc4ccccc4c3)s2)s1 | -82.4% (active) |
| CC1=CC(C)(C)Nc2ccc(Cc3ccc4c(c3)C(C)=CC(C)(C)N4)cc21 | 101% |
| CCCOc1cc2ccccc2cc1C(=O)Nc1nc(N)c2c(ccc3nccc32)[nH]1 | -44.7% (active) |
| OCCNc1nccc(N2CCN(c3ccnc4cc(Cl)ccc34)CC2)n1 | 51.3% |
| CC(C)CC1C(=O)N2CCC[C@H]2C2(O)O[C@](NC(=O)C3C=C4c5cccc6[nH]c(Br)c(c56)C[C@H]4N(C)C3)(C(C)C)C(=O)N12 (stereo not given in full) | 43.1% |
| NC(=NC1C2CC3CC(C2)CC1C3)Nc1ccc(I)cc1 (stereo not given) | 43.9% |
| Cc1ccc(C2=NN3C(C2)c2cc(Br)ccc2OC32CCN(Cc3ccccc3)CC2)o1 (stereo not given) | 85.1% |
| CCCCn1c(-c2ccc(C(=O)O/N=C(\N)c3ccc4c(c3)OCO4)cc2)nc(-c2ccccc2)c1-c1ccccc1 | 19.4% |

| Compound | growth |
| --- | --- |
| CCCCn1c(-c2ccc(C(=O)O/N=C(\N)c3ccc4ccccc4c3)cc2)nc(-c2ccccc2)c1-c1ccccc1 | 52.1% |
| COC(=O)[C@@H]1CCCN1C(=O)[C@@H]1CCCN1C(=O)[C@H](Cc1ccccc1)NC(=S)Nc1cc(C(F)(F)F)cc(C(F)(F)F)c1 | 76.4% |
| C=C1C(=O)O[C@H]2[C@H]1CC/C(COC(=O)NCc1ccc(OC)c(OC)c1)=C\CC[C@@]1(C)O[C@@H]21 | 50.7% |
| O=C1/C(=C/c2ccc3c(c2)OCO3)SC(=S)N1CCc1ccc(O)cc1 | 93% |
| CCOC(=O)c1csc(NC(=O)COc2cccc(/C=C3\CSc4ccccc4C3=O)c2)n1 | 89% |
| COc1cc(-c2nc(C(=O)NCC(=O)NO)nn2-c2ccc(Cl)cc2)cc(OC)c1OC | 101% |
| CCCCCCCCCCCCC[N+](C)(C)Cc1ccccc1 | 64.7% |
| CC(C)C1=C[C@@]23CC[C@@H]4[C@](C)(CCC[C@@]4(C)C(=O)N4CCCNCC4)[C@H]2C[C@@H]1[C@H]1C(=O)CCC(=O)[C@H]13 | 97.5% |
| COc1ccc(CN2c3ccccc3Oc3ccccc32)cc1F | 47.4% |
| CC(C)n1c(/C=C/[C@@H](O)C[C@@H](O)CC(=O)O)c(-c2ccc(F)cc2)c2ccccc21 | 50.6% |
| COc1ccc(-n2nc(C)c3c(Nc4ccc(NC(=O)Nc5cc(C(F)(F)F)ccc5F)cc4)ncnc32)cc1 | 8.66% (active) |
| N#C/C(=C\c1ccc(-c2ccc(Cl)c(Cl)c2)o1)c1nc(-c2ccco2)cs1 | 34.6% |
| COc1cccc(-c2nc3sccn3c2-c2ccnc(NCCNS(=O)(=O)c3ccc(F)cc3)c2)c1 | 17.2% |
| Cc1ccc2c(c1)C(=O)/C(=C/c1cccc(OCC(=O)c3ccc(Cl)cc3)c1)CS2 | 81.3% |
| Cc1ccc(C(SCC(N)C(=O)O)(c2ccccc2)c2ccc(C)cc2)cc1 (stereo not given) | 20.1% |
| CSc1nc(NCCO)c(C#N)c(-c2cccc([N+](=O)[O-])c2)n1 | 98.7% |
| COc1cc(-c2nc3cc(Cl)c(Cl)cc3[nH]2)ccc1OCC(=O)N=Nc1c(O)[nH]c2ccccc12 | 64.4% |
| Cn1c(=O)c2c(nc3n(-c4ccc(Cl)cc4Cl)c(Sc4nc(-c5ccccc5)c(C#N)c(=O)[nH]4)cn23)n(C)c1=O | 63.1% |
| CCOC(=O)C(C)(C#N)C1C=CCCC1 (stereo not given) | 91.3% |
| C=CC(=O)Nc1cccc(-c2nc(SC)nc(Nc3cccc(OC)c3)c2C#N)c1 | 52.5% |
